T cruzi growth-1 = T. cruzi proliferation inhibition | AID 624255 | T. cruzi beta-gal in NIH3T3, GalScreen luminescence, 90 h | inhibition, % at 8.34 µM | 77,000 compounds, 5.9% hits;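 active means mean inhibition above about 93%, with at least 55% of replicates each passing it, limit read from the data, passing the limit was not always enough; inconclusive means only one of those two conditions holds; inactive means neither condition holds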
C diff growth = C. difficile growth inhibition; Clostridium difficile clinical isolate growth, OD600, 24 h; stronger effect = lower value; growth activity, negative = inhibition, % at 16 µg/mL (by protocol); 86,000 compounds, 0.25% hits;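 active means mean growth activity at or below -80% and every replicate also at or below -80%; inconclusive means mean at or below -80% but some replicate above -80%; inactive means mean growth activity above -80%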;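 further: 0% = DMSO wells and -100% = levofloxacin 16 µg/mL wells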
Pf Dd2 inh = P. falciparum Dd2 growth inhibition | activity change, % at 10 µM | 94,000 compounds, 2.3% hits | AID 1159554 | SYBR Green, 72 h; stronger effect = lower value; in the data active means activity change below about -80%; inconclusive means no clear call, values can overlap the other calls
T cruzi growth-2 = blocks T. cruzi growth in NIH3T3 host cells. shares compounds with T cruzi growth-1. T. cruzi beta-gal in NIH3T3, GalScreen luminescence, 90 h. AID 651739. inhibition, % at 8.35 µM. 5,600 compounds, 72% hits;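 active means mean replicate inhibition above about 95% and at least 55% of replicates individually reaching it, limit read from the data; inconclusive means only one of the two criteria is met; inactive means neither criterion is met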
T cruzi growth-3 = blocks T. cruzi growth in NIH3T3 host cells. 5,600 compounds, 21% hits. inhibition, % at 2.09 µM. AID 651740. shares compounds with T cruzi growth-1. T. cruzi beta-gal in NIH3T3, GalScreen luminescence, 90 h;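 active means mean inhibition above about 95%, with at least 55% of replicates also reaching it, limit read from the data; inconclusive means meets just one of the two conditions; inactive means meets neither condition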;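 further: plate controls were neutral control median for no effect and positive control median for full effect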
NIH3T3 tox = NIH/3T3 (mouse) viability loss. NIH/3T3 viability, CellTiter-Glo ATP luminescence, 90 h. cytotoxicity (signal decrease), % at 8.35 µM. shares compounds with T cruzi growth-1. AID 651742. 5,600 compounds, 14% hits;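 active means mean signal decrease across replicates above about 35% based on untreated-well scatter, with enough replicates individually passing, limit read from the data; inconclusive means no rule stated though some were filed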;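 further: 0% = median of neutral control wells and 100% = median of positive control wells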
3T3 cytotox 2 = cytotoxicity in mouse NIH/3T3 fibroblasts | AID 651744 | shares compounds with T cruzi growth-1 | inhibition, % at 24.9 µM | NIH/3T3 viability, CellTiter-Glo ATP luminescence, 90 h | 5,600 compounds, 56% hits;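 active means mean loss of cell viability signal at or above a set limit, and enough replicates individually reaching it; inconclusive means meets only the mean limit or only the replicate share; inactive means meets neither condition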;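 further: 0% = median of neutral control wells and 100% = median of positive control wells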
* marks the source's active call; other numbers are inactive results; ? = inconclusive; nt = not tested or not shown; ! = not confirmed by another sample. Rows were chosen to be rich in hits. Some 6.7% of all compounds tested hit in one or more screens of this group.

SMILES	T cruzi growth-1	C diff growth	Pf Dd2 inh	T cruzi growth-2	T cruzi growth-3	NIH3T3 tox	3T3 cytotox 2
CN1C(=O)c2cc(NC(=O)C3CCOCC3)ccc2OC[C@@H]2O[C@@H](CC(=O)O)CC[C@@H]21	-3	-6	2	nt	nt	nt	nt
C[C@H]1CN([C@@H](C)CO)S(=O)(=O)c2ccc(C3=CCCCC3)cc2O[C@H]1CN(C)C(=O)C1CCC1	93	9	-26	nt	nt	nt	nt
O=C(NCC[C@@H]1CC[C@@H](NS(=O)(=O)c2cccc(F)c2)[C@@H](CO)O1)c1cnccn1	-4	-5	-70	nt	nt	nt	nt
CN(C)C(=O)c1ccc(-c2ccc3c(c2)[C@H]2[C@H](CCN2Cc2ccc4c(c2)OCO4)[C@@H](CO)N3)cc1	53	67	-54	nt	nt	nt	nt
Cc1ccccc1S(=O)(=O)N1CC[C@@H]2[C@H]1c1cc(-c3ccccc3)ccc1N[C@@H]2CO	92	62	30	nt	nt	nt	nt
CC(C)NC(=O)N1CCCCN2[C@H](CO)[C@H](c3ccc(C#C[C@@H](C)O)cc3)[C@@H]2C1	68	0	-1	nt	nt	nt	nt
CCC(=O)N1CC2(CN(C(=O)Cc3ccccc3)C2)c2c(n(C)c3cc(OC)ccc23)[C@@H]1CO	nt	2	-37	nt	nt	nt	nt
C[C@H]1CN([C@@H](C)CO)C(=O)c2cccc(NS(=O)(=O)c3ccc(Cl)cc3)c2O[C@H]1CN(C)Cc1ccc(Oc2ccccc2)cc1	103	36	-22	nt	nt	nt	nt
CCCNC(=O)N1[C@@H](C#N)[C@H](c2ccccc2)[C@@H]1CO	16	-8	22	nt	nt	nt	nt
CCC(=O)N1CCCCN2[C@H](C1)[C@@H](c1ccc(C#Cc3ccccc3)cc1)[C@@H]2CO	94	-9	-5	nt	nt	nt	nt
CCc1cnc(N2[C@@H](C#N)[C@H](c3ccc(C#CC(C)C)cc3)[C@@H]2CO)s1	107*	-31	-24	112*	52	-5	-2
COc1ccccc1C#Cc1ccc([C@H]2[C@@H](CO)N3CCCCN(C(=O)C4CCCC4)C[C@@H]23)cc1	118*	-15	5	101*	105*	?	71*
CCCN(C)C[C@@H]1OCCCC[C@@H](C)Oc2ccc(NC(=O)Nc3ccc(F)cc3)cc2C(=O)N([C@H](C)CO)C[C@@H]1C	32	6	18	nt	nt	nt	nt
C[C@@H]1CN([C@H](C)CO)S(=O)(=O)c2ccc(C#Cc3ccccc3)cc2O[C@@H]1CN(C)C	28	9	-65	nt	nt	nt	nt
CN1C(=O)c2cc(NC(=O)c3ccc(Cl)cc3)ccc2OC[C@H]2O[C@@H](CC(=O)NCc3cccc(F)c3)CC[C@H]21	91	14	-8	nt	nt	nt	nt
CC(=O)N(C)C[C@@H]1Oc2cc(-c3ccccc3)ccc2S(=O)(=O)N([C@@H](C)CO)C[C@@H]1C	-39	nt	1	nt	nt	nt	nt
O=C(C[C@@H]1CC[C@@H]2[C@H](COC[C@H](O)CN2C(=O)Nc2ccc(C(F)(F)F)cc2)O1)NC1Cc2ccccc2C1	78	22	2	nt	nt	nt	nt
CCC(=O)N1CC[C@@H]2[C@H]1c1cc(-c3ccccc3)ccc1N[C@@H]2CO	43	-20	31	nt	nt	nt	nt
CCCN1[C@@H]2c3ccc(C4=CCCCC4)c(=O)n3C[C@H]1[C@H](CO)[C@H]2C(=O)NCCc1ccncc1	nt	-3	-6	nt	nt	nt	nt
Cc1ccc(S(=O)(=O)N(C)C[C@@H]2OCCCC[C@@H](C)Oc3ccc(NS(=O)(=O)c4ccc(Cl)cc4)cc3C(=O)N([C@H](C)CO)C[C@H]2C)cc1	77	3	-54	nt	nt	nt	nt
C[C@@H]1CCCCO[C@@H](CN(C)Cc2ccc(Cl)c(Cl)c2)[C@H](C)CN([C@@H](C)CO)C(=O)c2cc(NC(=O)Nc3cccc4ccccc34)ccc2O1	126*	-2	-48	110*	112*	16	1
COc1ccc(NC(=O)Nc2ccc3c(c2)C(=O)N([C@H](C)CO)C[C@@H](C)[C@H](CN(C)S(=O)(=O)c2ccc(Cl)cc2)OCCCC[C@H](C)O3)cc1	104*	5	-76	110*	102*	-15	-22
O=C(c1cccc(F)c1)N1CC2(C1)[C@H](c1ccccc1)[C@@H](CO)N2C(=O)C1CCCC1	nt	6	-11	nt	nt	nt	nt
Cc1noc(C)c1NC(=O)Nc1ccc2c(c1)C(=O)N([C@H](C)CO)C[C@H](C)[C@H](CN(C)C(=O)Nc1ccc3c(c1)OCO3)OCCCC[C@@H](C)O2	-5	2	40	nt	nt	nt	nt
C[C@@H]1CN([C@@H](C)CO)C(=O)c2cc(NC(=O)Cc3ccccc3)ccc2O[C@@H](C)CCCCO[C@H]1CN(C)S(=O)(=O)c1ccc(Cl)cc1	40	0	-76	nt	nt	nt	nt
SMILES	T cruzi growth-1	C diff growth	Pf Dd2 inh	T cruzi growth-2	T cruzi growth-3	NIH3T3 tox	3T3 cytotox 2
COc1ccc(C#Cc2ccc([C@H]3[C@@H](CO)N4CCCCN(S(=O)(=O)c5ccccc5)C[C@@H]34)cc2)cc1	103*	-3	0	103*	84	3	0
CN1c2ccc(C#Cc3cccnc3)cc2[C@@H]2[C@@H](CCN2C(=O)C2CC2)[C@H]1CO	99*	-5	-65	96*	17	8	25*
COc1ccc(CN2CC3(CN(C(=O)c4ccccc4)C3)c3c([nH]c4cc(OC)ccc34)[C@@H]2CO)cc1	nt	-2	-48	nt	nt	nt	nt
C[C@H](CO)N1C[C@H](C)[C@H](CN(C)C(=O)Nc2ccc(F)cc2)OCCCC[C@H](C)Oc2ccc(NC(=O)NC3CCCCC3)cc2C1=O	102*	-3	5	106*	71	12	11
C/C=C/c1ccc2c(c1)O[C@@H](CN(C)Cc1ccc(F)cc1)[C@H](C)CN([C@@H](C)CO)S2(=O)=O	118*	14	-60	99*	105*	54*	104*
COc1ccc(-c2ccc3n(c2=O)C[C@H]2[C@H](CO)[C@@H](C(=O)N4CCCCC4)[C@@H]3N2C)cc1	13	4	7	nt	nt	nt	nt
C[C@H]1CN([C@@H](C)CO)C(=O)c2cc(C#Cc3ccccn3)cnc2O[C@@H]1CN(C)Cc1ccccc1	121*!	1	-43	107*	25	-4	-6
Cc1ccc(S(=O)(=O)Nc2ccc3c(c2)C(=O)N([C@H](C)CO)C[C@@H](C)[C@H](CN(C)S(=O)(=O)c2c(C)noc2C)OCCCC[C@@H](C)O3)cc1	?	-10	-47	112*	40	11	-16
CC=Cc1ccc2n(c1=O)C[C@@H]1[C@@H](CO)[C@H](C(=O)N3CCc4ccccc4C3)[C@H]2N1Cc1ccccc1 (mixture of isomers)	85	9	-7	nt	nt	nt	nt
C/C=C/c1ccc([C@H]2[C@@H](CO)N3CCCCN(S(=O)(=O)c4cccc(C)c4)C[C@@H]23)cc1	111*	25	-7	112*	69	10	80*
O=C(Nc1cc(F)ccc1F)N1CCCCN2[C@H](C1)[C@@H](c1ccc(-c3cncnc3)cc1)[C@@H]2CO	105*	4	14	4	-14	-16	-2
C[C@H](CO)N1C[C@H](C)[C@H](CN(C)C(=O)CN(C)C)Oc2cc(C#Cc3ccccc3)ccc2S1(=O)=O	-18	14	?	nt	nt	nt	nt
COc1ccc(NC(=O)N(C)C[C@H]2Oc3ccc(NS(C)(=O)=O)cc3C(=O)N([C@@H](C)CO)C[C@H]2C)cc1	83	nt	41	nt	nt	nt	nt
CO[C@@H]1CN(C)C(=O)c2cc(NC(=O)c3ccc(F)cc3)ccc2OC[C@@H](C)N(C(=O)CC2CC2)C[C@H]1C	-32	nt	nt	nt	nt	nt	nt

Bioassay records as filed in PubChem BioAssay.
